An excerpt weighted towards active compounds, which were near 6.9% of everything screened.
IL1B secr inh = qHTS for Inhibitors of Inflammasome Signaling: IL-1-beta AlphaLISA Primary Screen. THP-1 LPS/ATP IL-1B secretion, AlphaLISA, 16 h; hits give low values. activity change, % at 57.5 µM. 360,000 tested, 4.7% active. AID 743279, 2014; in the data active = activity change below about -50%; inconclusive = mostly about -30% to -49%; also: % is scaled to controls: 0 for no effect and ±100 for the full control effect
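Secreted IL-1B measured by AlphaLISA bead assay after 16 h compound exposure of THP-1 cells; compounds (final up to 57.5 uM) added 1 h before LPS (250 ng/mL) and ATP (1.25 mM) stimulation; lower signal means less secretion.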
MCF10A rereplic = A quantitative high throughput screen for small molecules that induce DNA re-replication in MCF 10a normal breast cells. 350,000 tested, 2.9% active. Potency, µM (top dose mostly 46.1 µM), for inactives: at the top dose activity, positive = re-replication, actives largely listed as activators. MCF 10A DNA re-replication, Hoechst nuclear intensity, 48 h; also: potency is read from the fitted curve at half-maximal effect; % of control where 0% means no effect; nearly all actives have a fitted effect of over 50% in size
SW480 rerep = A quantitative high throughput screen for small molecules that induce DNA re-replication in SW480 colon adenocarcinoma cells; SW480 DNA re-replication, Hoechst DNA content imaging, 48 h; Potency, µM (highest dose often 46.1 µM), inactives show at the top dose re-replication activation, usual class: activators; 340,000 tested, 1.8% active; also: potency is read from the fitted curve at half-maximal effect; % of control where 0% means no effect; nearly all actives have a fitted effect of over 55% in size
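Image-based read-out: total Hoechst fluorescence of nuclei (405 nm excitation, 500-530 nm emission), with hits raising the fraction of high-intensity nuclei. SW480 colon cells incubated 48 hr with compounds at 37 C.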
Giardia kill = Small Molecules that selectively kill Giardia lamblia: qHTS. Giardia lamblia trophozoite viability. activity change, % at 7.66 µM, hits read low. 340,000 tested, 0.15% active. AID 540267, 2011; in the data active = activity change below about -80%; inconclusive = between about -30% and that limit;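 also: parasites exposed to compound for two days anaerobically before the ATP read; % is scaled to controls: 0 for no effect and ±100 for the full control effect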
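Killing of trophozoites was scored by loss of ATP luminescence after a 48 hrs anaerobic exposure to compounds at 37 deg C, using 100 cells per well.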
Vif-A3F inh = qHTS for Inhibitors of Vif-A3F Interactions: qHTS | HeLa A3F-eYFP + Vif (tagged APOBEC3F with the HIV-1 protein that degrades it), YFP fluorescence increase | Potency, µM (top dose mostly 46.1 µM), inactives show top-dose activity, negative = active | 390,000 tested, 0.2% active | AID 602313, 2012; also: potency is read from the fitted curve at half-maximal effect; % of control where 0% means no effect; nearly all actives have a fitted effect of over 65% in size
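HeLa cells stably expressing A3F-eYFP plus Vif, plated and incubated overnight at 37 deg C, then exposed to compounds overnight at 37 deg C. Blocked degradation read as raised yellow fluorescence (Ex 488/Em 500-530).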
Vif-APOBEC3G blk = qHTS for Inhibitors of Vif-A3G Interactions: qHTS; DNA dC->dU-editing enzyme APOBEC-3G (Homo sapiens), Q9HC16; HeLa A3G-eYFP + Vif (tagged APOBEC3G with the HIV-1 protein that degrades it), YFP fluorescence, overnight; Potency, µM (highest dose often 46.1 µM), inactives show top-dose activity, negative = active, usual class: inhibitors; 410,000 tested, 0.076% active; AID 602310, 2012; also: potency is read from the fitted curve at half-maximal effect; % is scaled to controls: 0 for no effect and ±100 for the full control effect; nearly all actives have a fitted effect of over 60% in size
Target sequence (Q9HC16 whole entry, looked up): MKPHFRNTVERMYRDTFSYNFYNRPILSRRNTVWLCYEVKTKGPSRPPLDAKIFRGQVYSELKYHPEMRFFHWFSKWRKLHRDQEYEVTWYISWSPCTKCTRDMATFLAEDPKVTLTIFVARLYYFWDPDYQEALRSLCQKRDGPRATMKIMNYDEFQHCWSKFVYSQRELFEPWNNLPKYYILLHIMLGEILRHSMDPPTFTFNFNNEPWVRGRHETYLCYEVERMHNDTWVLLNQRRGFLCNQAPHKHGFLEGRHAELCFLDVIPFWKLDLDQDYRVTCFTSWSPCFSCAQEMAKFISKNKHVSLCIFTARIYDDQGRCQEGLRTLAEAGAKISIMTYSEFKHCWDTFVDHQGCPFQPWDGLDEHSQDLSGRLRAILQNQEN
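HeLa cells stably expressing Vif and C-terminally eYFP-tagged A3G, seeded overnight at 37 deg C, then exposed to compound by pintool overnight at 37 deg C. Rise in yellow fluorescence (Ex 488/Em 500-530, Acumen) marks blocked Vif-driven A3G degradation.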
* = called active by the depositor; ? = inconclusive; nt = not tested or not shown; [ ] = remark or other dose. Unless noted, calls follow the shape of the dose curve; as a rule, active = well fitted curve in the direction sought with a large enough effect; inconclusive = small, poorly fitted or top-dose-only effect, or another doubt; inactive = no such curve, though single readings can be large; an effect the other way counts as inactive or inconclusive.

SMILES	IL1B secr inh	MCF10A rereplic	SW480 rerep	Giardia kill	Vif-A3F inh	Vif-APOBEC3G blk
O=[N+]([O-])c1ccc(Nc2c3ccccc3nc3ccccc23)cc1	-3	5%	3%	4	-27%	-10%
CC(=O)c1ccc(N2CCN(C(=O)Nc3cn(CC(C)C)c(=O)c4ccccc34)CC2)cc1	nt	nt	nt	nt	3%	-4%
COc1cc2c(OC(C)=O)c3c(c(-c4ccc5c(c4)OCO5)c2cc1OC)C(=O)OC3	-21	?	6%	-5	4%	?
N#CC1=C(SCC(=O)NC2CC2)NC(=O)C(C#N)C12CCCCC2 (stereo not given)	23	20%	-4%	0	-4%	0%
Cc1cccc(C(=O)Nc2nnc(S(=O)(=O)N(C)Cc3ccc(Cl)cc3)s2)c1	nt	nt	nt	nt	7%	0%
CCOc1ccc(CN(C)C(=O)CCl)cc1	-102*	?	16µM*	-7	13%	?
Cc1cc2c(c3oc(=O)c4ccccc4c13)CN(Cc1ccc(F)cc1)CO2	nt	nt	nt	nt	1%	4%
Cc1nc(N2CCC(C)CC2)c2c(C)c(C(=O)Nc3ccccc3C(F)(F)F)sc2n1	-4	9.2µM*	1%	-27	5%	0%
Cc1ccc(-n2ccnc(NCCc3ccc(S(N)(=O)=O)cc3)c2=O)c(C)c1	nt	nt	nt	nt	-4%	1%
Cc1ccc(N=Cc2cc(Cl)cc(Cl)c2O)nc1	60	?	18µM*	-8	4%	-1%
CC(C)c1ccc(C(=O)Nc2cc(-c3ccccc3F)nn2-c2ccccc2)cc1	nt	nt	nt	nt	-1%	-3%
Cc1ccc(OCCn2c(CNc3cccc(C)c3)nc3ccccc32)cc1	nt	nt	nt	nt	?	-8%
COc1ccccc1-c1ccc(/C=C2\C=CC(=O)O2)o1	nt	21µM*	?	-3	?	?
Cc1ccccc1C(=O)N1CCN(C(c2ccccc2)c2ccccc2)CC1	-29	0%	-2%	-7	-15%	1%
O=C(NCc1ccncc1)c1ccc(OCc2ccccc2)cc1	-20	0%	4%	5	3%	-3%
COc1cc(NC(=O)c2cccc3c(-c4cnn(C)c4)coc23)cc(OC)c1OC	-75*	nt	nt	nt	nt	-9%
CN(C)C(=O)c1cn(-c2ccccc2)nc1-c1cccc([N+](=O)[O-])c1	-16	-7%	10%	4	-15%	-9%
O=c1c2ccccc2sn1-c1cccc(Cl)c1	-102*	nt	nt	nt	?	-9%
O=C1Nc2ccccc2/C1=C/C(=O)c1cccs1	-119*	21µM*	?	-13	7%	-17%
Cc1ccc(-n2ncc3c(N4CCN(Cc5ccccc5)CC4)ncnc32)cc1C	nt	nt	nt	nt	1%	-8%
Cc1ccc2nc3c(cc(C(=O)NCc4ccco4)c(=N)n3C(C)C)c(=O)n2c1	nt	nt	nt	nt	-9%	4%
O=S(=O)(O)c1cccc2cccc(Nc3ccccc3)c12	24	21µM*	16µM*	-19	5%	0%
Fc1ccc([C@@H]2CCNC[C@H]2COc2ccc3c(c2)OCO3)cc1	-59*	?	?	2	1%	-2%
CCCc1[nH]nc2c1C(/C(C)=C/c1ccccc1)C(C#N)=C(N)O2 (stereo not given)	-94*	2%	-3%	0	-6%	-16%
CC(C)(C)C(=O)Oc1ccc(S(=O)(=O)Nc2ccccc2C(=O)NCC(=O)O)cc1	nt	-2%	-3%	nt	nt	nt
SMILES	IL1B secr inh	MCF10A rereplic	SW480 rerep	Giardia kill	Vif-A3F inh	Vif-APOBEC3G blk
COc1ccc(NC(=O)/C(Cl)=C(/Cl)S(=O)(=O)Cc2ccccc2)cn1	-118*	?	?	2	-13%	-26%
CCSc1ccc(-c2nn(-c3ccccc3)cc2/C=C(/C#N)C(=O)NCCCOC)cc1	19	15µM*	?	-4	-4%	-8%
CN(CC(=O)Nc1ccc(Cl)c(Cl)c1)CC(=O)Nc1ccc2c(c1)OCO2	-57*	?	11%	-8	2%	-12%
COc1ccc2cc(CNCCOCCOCCNCc3ccc4cc(OC)ccc4c3)ccc2c1	-99*	7.3µM*	23%	6	3%	2%
CC(=O)c1cccc(Nc2nn(-c3ccc(OC(F)(F)F)cc3)nc2C(C)=O)c1	nt	nt	nt	nt	-1%	3%
CCCCC[C@H](O)/C=C\[C@H]1[C@H](C/C=C\CCCC(=O)O)[C@@H](O)C[C@H]1O (tested in a mixture with another compound)	nt	5%[20.6 µM]	2%[20.6 µM]	nt	nt	nt
O=C(c1[nH]c2ccccc2c1Sc1ccc(Cl)cc1)N1CCCCC1	nt	nt	nt	nt	5%	-9%
COc1ccccc1CN1C(=O)CN(C2CCCCCC2)C(=O)C1c1ccc(C)cc1 (stereo not given)	nt	nt	nt	nt	2%	1%
COc1ccc(COc2cc(-c3cccc(OC)c3)nc3ccc(NC(C)=O)cc23)cc1	1	0%	?	19	-8%	-17%
COc1ccc(NC(=S)N(CCc2c(C)[nH]c3ccc(C)cc23)Cc2cccs2)cc1	-56*	-5%	1%	11	2%	1%
COc1ccc(/C=C/C(=O)c2cc(F)ccc2OC(=O)c2ccc(OC)c(OC)c2)cc1OC	-29	?	-703%	-8	-12%	-12%
CC1=NN(C(N)=S)C(=O)C1N=Nc1ccc(Cl)cc1Cl (stereo not given)	-6	0%	-1%	-26	3%	1%
FC(F)(F)c1cc(-c2ccco2)nc(N2CCN(Cc3ccccc3)CC2)n1	0	13µM*	3%	-8	-6%	-2%
COc1ccc(-c2ccnc(-c3ccncc3)n2)cc1	16	17%	21µM*	10	8%	?
